RORg inh = qHTS for inhibitors of ROR gamma transcriptional activity | Drosophila S2 Gal4-RORgamma UAS-luciferase reporter, 20 h | Potency, µM (titrated, usually from 53.6 µM), without a hit: at the top dose activity change, negative = inhibition, usual class: inhibitors | 310,000 tested, 5.4% active; also: potency is read from the fitted curve at half-maximal effect; % is scaled to controls: 0 for no effect and ±100 for the full control effect; nearly all actives have a fitted effect of over 60% in size
Target sequence (P51450 whole entry, looked up, the tested form may be a part): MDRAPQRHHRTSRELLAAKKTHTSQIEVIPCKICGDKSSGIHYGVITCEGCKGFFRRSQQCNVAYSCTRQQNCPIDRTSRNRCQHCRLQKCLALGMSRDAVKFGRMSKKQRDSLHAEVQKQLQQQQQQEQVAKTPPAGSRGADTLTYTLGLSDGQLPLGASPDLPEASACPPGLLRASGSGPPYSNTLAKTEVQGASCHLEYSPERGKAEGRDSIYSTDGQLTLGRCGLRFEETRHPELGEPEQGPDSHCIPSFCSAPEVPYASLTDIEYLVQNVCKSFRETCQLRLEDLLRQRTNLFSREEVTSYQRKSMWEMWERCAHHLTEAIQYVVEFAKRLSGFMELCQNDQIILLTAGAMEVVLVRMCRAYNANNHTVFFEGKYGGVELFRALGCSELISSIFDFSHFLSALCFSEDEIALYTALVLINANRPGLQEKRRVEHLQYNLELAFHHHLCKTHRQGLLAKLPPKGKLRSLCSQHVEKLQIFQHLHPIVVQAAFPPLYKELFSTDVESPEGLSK
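Drosophila Schneider cells stably carrying a metallothionein-driven Gal4 DBD–ROR gamma fusion and a UAS-Photinus luciferase reporter were exposed to compound for 1 hr, then induced with copper sulfate (700 uM final) for 20 hr at ambient temperature before luminescence reading.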
Chronic BCR inh = qHTS Assay to Find Inhibitors of Chronic Active B-Cell Receptor Signaling; ABC-DLBCL IkBa-CBG/CBR reporter, luminescence ratio, 4 h; Potency, µM (highest dose often 46.1 µM), for inactives: at the highest dose activity change, negative = inhibition, hits mostly inhibitors; 340,000 tested, 0.05% active; AID 493014, 2011; active = well fitted inhibition curve with a large enough effect in the signal ratio, with a control signal flat, not every such curve was filed as active; inconclusive = small, poorly fitted or top-dose-only effect, or effect the other way, or a change in a side signal; the % refers to the signal ratio;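 also: potency is read from the fitted curve at half-maximal effect; plate controls were basal doxycycline-induced cells for no effect and cells given 10 µM MG132 for full effect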
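TMD8 human ABC-DLBCL cells with doxycycline-inducible IκBα–green luciferase fusion and unfused red luciferase, in 0.5% FBS medium; compounds up to 46 uM, 4 h at 37C. Green/red luminescence ratio, filter-overlap corrected, fitted to concentration-response curves.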
Giardia kill = Small Molecules that selectively kill Giardia lamblia: qHTS. Giardia lamblia trophozoite viability. activity change, % at 7.66 µM, hits read low. 340,000 tested, 0.15% active. AID 540267, 2011; in the data active = activity change below about -80%; inconclusive = between about -30% and that limit;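 also: parasites exposed to compound for two days anaerobically before the ATP read; % is scaled to controls: 0 for no effect and ±100 for the full control effect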
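Viability, read as ATP luminescence: trophozoites at 100 cells/well, compound added, 48 hrs anaerobic at 37 deg C, then 15-30 min room-temperature development before reading.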
MCF10A rereplic = A quantitative high throughput screen for small molecules that induce DNA re-replication in MCF 10a normal breast cells; AID 624296, 2012; Potency, µM (top dose mostly 46.1 µM), inactives show at the highest dose activity, positive = re-replication, usual class: activators; 350,000 tested, 2.9% active; MCF 10A DNA re-replication, Hoechst nuclear intensity, 48 h; also: potency is read from the fitted curve at half-maximal effect; % of control where 0% means no effect; nearly all actives have a fitted effect of over 50% in size
Gal4-VP16 FLuc = VP16 counterscreen qHTS for inhibitors of ROR gamma transcriptional activity. AID 2546, 2010. Potency, µM (series often up to 53.6 µM), without a hit: top-dose activity, negative = inhibition, most hits filed as inhibitors. 310,000 tested, 3.5% active. Drosophila S2 Gal4-VP16 UAS-luciferase, luminescence, 20 h;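 also: Gal4-VP16 expression switched on by copper sulfate through the metallothionein promoter; potency is read from the fitted curve at half-maximal effect; % is scaled to controls: 0 for no effect and ±100 for the full control effect; nearly all actives have a fitted effect of over 50% in size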
SW480 rerep = A quantitative high throughput screen for small molecules that induce DNA re-replication in SW480 colon adenocarcinoma cells | 340,000 tested, 1.8% active | Potency, µM (highest dose often 46.1 µM), inactives show at the top dose re-replication activation, hits mostly activators | SW480 DNA re-replication, Hoechst DNA content imaging, 48 h; also: potency is read from the fitted curve at half-maximal effect; % of control where 0% means no effect; nearly all actives have a fitted effect of over 55% in size
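250 cells/well; 23 nL cpd via pin tool; 48 hr, 37 C, 5% CO2; Hoechst 40 min; imager read of total nuclear intensity, ex 405/em 500-530 nm.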
* marks the source's active call; other numbers are inactive results. Most compounds without a hit are left out; they make up all but 8.3% or so of the library. Unless noted, calls follow the shape of the dose curve; as a rule, active = well fitted curve in the direction sought with a large enough effect; inconclusive = small, poorly fitted or top-dose-only effect, or another doubt; inactive = no such curve, though single readings can be large; an effect the other way counts as inactive or inconclusive.

For N#CC1CC(c2ccccc2)Nc2cc(Cl)ccc2N1 (centres undefined) the results were RORg inh inconclusive, Chronic BCR inh inconclusive, Giardia kill -12, MCF10A rereplic inconclusive, Gal4-VP16 FLuc -2% and SW480 rerep 13µM*.
`CC1(C)N([O-])c2cc([N+](=O)[O-])ccc2[N+]1=O` gave RORg inh 20µM*, Chronic BCR inh 10%, Giardia kill 6, MCF10A rereplic -2%, Gal4-VP16 FLuc inconclusive and SW480 rerep -14%.
`COc1cccc(NC(=S)NN=C2CCCCCC2)c1` gave RORg inh 13µM*, Chronic BCR inh inconclusive, Giardia kill -21, MCF10A rereplic -1%, Gal4-VP16 FLuc inconclusive and SW480 rerep -11%.
CN(C)C(=O)c1ccc(NC(=O)COC(=O)C2(c3ccccc3)CCCC2)cc1 was read as Chronic BCR inh inconclusive, Giardia kill 5, MCF10A rereplic 0% and SW480 rerep -3%.
Screening CNCc1ccccc1Sc1ccc(O)c(O)c1 returned RORg inh 8.9µM*, Chronic BCR inh inconclusive, Giardia kill 7, MCF10A rereplic inconclusive, Gal4-VP16 FLuc 7.1µM* and SW480 rerep inconclusive.
Screening O=C(NC(=S)Nc1cccc(F)c1)c1cccc([N+](=O)[O-])c1 returned RORg inh 1.6µM*, Chronic BCR inh inconclusive, Giardia kill -4, MCF10A rereplic 3%, Gal4-VP16 FLuc 6.3µM* and SW480 rerep -7%.
`Cc1nnc(NC(=O)CSc2nnc3c(n2)[nH]c2ccc(Br)cc23)s1` gave RORg inh 13%, Chronic BCR inh -7%, Giardia kill -9, MCF10A rereplic 0%, Gal4-VP16 FLuc 4% and SW480 rerep -9%.
For CCCC(=O)N/C(N)=N/c1nc(C)c2ccccc2n1 the results were RORg inh 1.1µM*, Chronic BCR inh inconclusive, Giardia kill 4, MCF10A rereplic inconclusive, Gal4-VP16 FLuc 21% and SW480 rerep inconclusive.
COc1ccc(CCn2c3c(c(=O)[nH]c2=S)CN(Cc2ccccc2)CN3)cc1OC was read as Giardia kill 4.
CN(CC(=O)Nc1ccc(Cl)c(C(F)(F)F)c1)C(=O)CCN1C(=O)C2CCCCC2C1=O (centres undefined) was read as Chronic BCR inh inconclusive, Giardia kill 8, MCF10A rereplic 4% and SW480 rerep 7%.
For CC(C)(C)OC(=O)CNC(=O)c1nc[nH]c1C(=O)NCc1ccc(CNC(=O)OC(C)(C)C)cc1 the results were RORg inh inconclusive, Chronic BCR inh 0%, Giardia kill -2, MCF10A rereplic inconclusive, Gal4-VP16 FLuc inconclusive and SW480 rerep -5%.
`CCOc1cc(Br)cc(/C=C2\SC(=Nc3ccccc3)NC2=O)c1O` gave RORg inh inconclusive, Chronic BCR inh inconclusive, Giardia kill -17, MCF10A rereplic 8.2µM*, Gal4-VP16 FLuc inconclusive and SW480 rerep -1%.
`O=S(=O)(NC(=S)NC1CCCCC1)c1ccc(Br)cc1` gave RORg inh 4.5µM*, Chronic BCR inh 6%, Giardia kill -18, MCF10A rereplic -5%, Gal4-VP16 FLuc inconclusive and SW480 rerep -1%.
For CCCCn1c(N)c(N(CCOC)C(=O)c2ccc(-c3ccccc3)cc2)c(=O)[nH]c1=O the results were Chronic BCR inh 13%, Giardia kill -5, MCF10A rereplic -4% and SW480 rerep -3%.
`CCc1ccccc1NC(=O)CNCC(=O)Nc1ccccc1CC` gave RORg inh 0%, Chronic BCR inh 2%, Giardia kill -3, MCF10A rereplic inconclusive, Gal4-VP16 FLuc -1% and SW480 rerep -2%.
COc1cc(NC(=O)Nc2cccc(Cl)c2)c(C(=O)O)cc1OC was read as RORg inh inconclusive, Chronic BCR inh 5%, Giardia kill 1, MCF10A rereplic -3%, Gal4-VP16 FLuc 1% and SW480 rerep 1%.
For C=C1C(=O)OC2C=C(CO)C3OC3C3OC3(C)CC(OC(=O)/C(=C/C)COC(C)=O)C12 (centres undefined) the results were Giardia kill 4, MCF10A rereplic 2.1µM* and SW480 rerep 0.82µM*.
`Cc1cccn2c(=O)c3cc(C(=O)NC4CCCCC4)n(C)c3nc12` gave RORg inh -3%, Chronic BCR inh 0%, Giardia kill -1, MCF10A rereplic inconclusive, Gal4-VP16 FLuc 4% and SW480 rerep inconclusive.
For COc1ccc(/C=N/NC(N)=S)cc1OC(=O)c1ccccc1 the results were RORg inh 13µM*, Chronic BCR inh inconclusive, Giardia kill -8, MCF10A rereplic 9%, Gal4-VP16 FLuc inconclusive and SW480 rerep inconclusive.
Screening Cc1ccc2c(c1)[C@H]1[C@H](CO2)[C@H](c2ccccc2)[C@]2(C)C(=O)Nc3cc(Cl)ccc3C(=O)N12 returned Chronic BCR inh inconclusive, Giardia kill 12, MCF10A rereplic 9.2µM* and SW480 rerep inconclusive.
Screening COc1cccc(/C=N/NC(=O)CNC(=O)c2cccnc2)c1O returned RORg inh 18µM*, Chronic BCR inh 0%, Giardia kill -7, MCF10A rereplic inconclusive, Gal4-VP16 FLuc -24% and SW480 rerep inconclusive.
Screening CCOC(=O)c1cccc(NC(=O)c2cc(C)nn2-c2ccccc2)c1 returned RORg inh -25%, Chronic BCR inh -12%, Giardia kill -14, MCF10A rereplic 4%, Gal4-VP16 FLuc 0% and SW480 rerep 0%.
`Cc1ccccc1C(=O)NC(=S)NCCc1ccccc1` gave RORg inh 7.9µM*, Chronic BCR inh inconclusive, Giardia kill 1, MCF10A rereplic 3%, Gal4-VP16 FLuc inconclusive and SW480 rerep -2%.
`c1ccc2c(c1)Sc1ccccc1N2CCN1CCCC1` gave RORg inh 21%, MCF10A rereplic 7%, Gal4-VP16 FLuc -1% and SW480 rerep 3%.
For Cc1ccc(C)c(S(=O)(=O)N2CCN(C(=O)CCNS(=O)(=O)c3ccccc3)CC2)c1 the results were RORg inh 14%, Chronic BCR inh -1%, Giardia kill 3, MCF10A rereplic 9%, Gal4-VP16 FLuc -3% and SW480 rerep 1%.

Assay outcomes deposited in PubChem BioAssay by National Center for Advancing Translational Sciences (NCATS).
